# Results: the supplement of paper PMC6555819
# Key:
# Test in all cases: PBM binding z-score (relative to random genomic background probes); higher = stronger binding; sequences stand for … in GC…GCGATTGACAGCGTAGAATGAAGG
# [1] = tested on: FXR:RXRa (NR concentration 270 nM, RXRa partner concentration 90 nM)
# How it was run: (§1)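 Binding z-scores take random background probes as their reference. They come from custom Agilent 4×180K protein-binding microarrays incubated 1 h with ligand-free nuclear receptor dimers, with antibodies against each partner (one per run) detecting binding. Scanned fluorescence was regression-normalized.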
# [2] = tested on: LXRa:RXRa (NR concentration 270 nM, RXRa partner concentration 90 nM)
# How it was run: as §1
# [3] = tested on: LXRa homodimer (NR concentration 270 nM)
# How it was run: as §1
# [4] = tested on: LXRb:RXRa (NR concentration 270 nM, RXRa partner concentration 90 nM)
# How it was run: as §1
# [5] = tested on: LXRb homodimer (NR concentration 270 nM)
# How it was run: as §1
# [6] = tested on: PPARa:RXRa (NR concentration 270 nM, RXRa partner concentration 90 nM)
# How it was run: as §1
# [7] = tested on: PPARg:RXRa (NR concentration 180 nM, RXRa partner concentration 90 nM)
# How it was run: as §1
# [8] = tested on: PPARg:RXRa 270nM:90nM, anti-RXR (NR concentration 270 nM, RXRa partner concentration 90 nM)
# How it was run: as §1
# [9] = tested on: PPARg:RXRa 30nM:10nM, anti-RXR (NR concentration 30 nM, RXRa partner concentration 10 nM)
# How it was run: as §1
# [10] = tested on: PPARg:RXRa 90nM:30nM, anti-RXR (NR concentration 90 nM, RXRa partner concentration 30 nM)
# How it was run: as §1
# [11] = tested on: PPARg:RXRa DBDmut IVT, anti-RXR (DBD mutation: RXRa K156A/R161A, NR concentration 270 nM, RXRa partner concentration 90 nM)
# How it was run: as §1
# [12] = tested on: PPARg:RXRa IVT, anti-PPARg (NR concentration 270 nM, RXRa partner concentration 90 nM)
# How it was run: as §1
# [13] = tested on: PPARg DBDmut:RXRa IVT, anti-PPARg (DBD mutation: PPARg1 K132A/R137A, NR concentration 270 nM, RXRa partner concentration 90 nM)
# How it was run: as §1
# [14] = tested on: PPARg DBDmut IVT, anti-PPARg (DBD mutation: PPARg1 K132A/R137A, NR concentration 270 nM)
# How it was run: as §1
# [15] = tested on: PPARg homodimer (NR concentration 180 nM)
# How it was run: as §1
# [16] = tested on: PXR:RXRa (NR concentration 270 nM, RXRa partner concentration 90 nM)
# How it was run: as §1
# [17] = tested on: PXR homodimer (NR concentration 270 nM)
# How it was run: as §1
# [18] = tested on: RARa:RXR (NR concentration 270 nM, RXRa partner concentration 90 nM)
# How it was run: as §1
# [19] = tested on: RARa homodimer (NR concentration 270 nM)
# How it was run: as §1
# [20] = tested on: RARb:RXRa (NR concentration 270 nM, RXRa partner concentration 90 nM)
# How it was run: as §1
Sequence,PBM binding z-score [1],PBM binding z-score [2],PBM binding z-score [3],PBM binding z-score [4],PBM binding z-score [5],PBM binding z-score [6],PBM binding z-score [7],PBM binding z-score [8],PBM binding z-score [9],PBM binding z-score [10],PBM binding z-score [11],PBM binding z-score [12],PBM binding z-score [13],PBM binding z-score [14],PBM binding z-score [15],PBM binding z-score [16],PBM binding z-score [17],PBM binding z-score [18],PBM binding z-score [19],PBM binding z-score [20]
CCAGATAGGTGAAAGGTAACTCAGTCTGGTACGC,0.688,0.694,0.0245,1.14,-0.143,4.2,7.95,7.54,7.57,7.93,5.2,4.32,0.289,-0.0951,1.74,1.02,0.111,2.13,0.659,1.31
CCTATTAGTTGACCATAAGGGGAACCGAAGCTCG,0.142,0.366,0.327,0.217,0.84,0.0558,0.299,0.112,-0.0773,0.104,0.601,0.106,0.62,0.755,1.54,0.541,0.854,0.248,2.37,0.582
TGAATGAGGGTATAAGATCAGGGAACGTTGCAAA,0.413,0.344,-0.145,0.00334,0.501,0.874,0.576,1.23,1.11,0.839,0.322,0.573,0.938,0.423,0.497,0.178,0.202,0.234,-0.0465,0.303
GCTAGCAGGCCATTTGGGTGACTCAATGACGGGC,-0.535,-0.729,-0.901,-1.05,-1.19,0.031,0.218,-0.431,-0.682,-0.48,1.46,0.949,-0.802,-0.751,-0.989,-0.366,-0.793,-0.229,-1.01,0.0482
ACTAGCAGGCCAAGTTTGAGTCACTCAAACAAAG,-0.527,-0.601,-0.503,-0.529,-0.797,-0.0783,-0.147,-0.486,-0.4,-0.496,0.376,0.193,-0.678,0.262,-0.297,-0.433,-0.248,-0.0649,-1.17,0.293
CGAACTAGGTCATTGACAGGACAGTGAATAGTAA,4.56,2.89,0.461,2.07,0.0276,4.67,7.66,6.13,3.8,5.54,8.1,8.32,2.23,1.53,1.77,1.89,0.245,2.44,0.499,3.79
GGAACGAGGGCAGTCGAGTTGATAGCATGGCGAT,0.203,-0.214,-0.72,-0.752,-1.02,0.405,0.453,-0.213,-0.485,-0.457,2.24,1.29,-0.319,-0.59,-0.872,1.83,-0.252,-0.0532,-0.989,1.77
CTGACTGGGGCAAAGGTTACCATACTCAGTACGA,1.83,1.87,-0.166,3.05,-0.352,6.09,11.3,9.42,9.13,10.2,6.27,6.51,0.767,0.374,1.19,2.61,0.266,4.17,0.228,2.67
TCTCTGAGGACACGAAGGTCAGAGCTTTCCAGAG,2.1,1.06,0.117,0.798,-0.338,2,0.595,2.08,2.59,2.22,1.47,1.68,0.539,-0.166,0.898,2.18,1.25,2.04,-0.145,3.29
CAAACTAGGTCAAGGGTCAAAGTCGAGCCAACCA,7.52,5.72,2.34,5.71,1.02,7.64,13.1,10.9,11.4,11.8,8.5,9.08,6.09,4.1,5.23,5.66,0.825,7.15,1.84,5.38
TCTAGTTGGTCACAGAGGTCACACACGACGGGTA,4.73,4.98,3.92,4.46,1.51,4.84,4.45,5.18,4.12,5.26,2.85,4.35,1.86,0.876,6.9,5.58,2.89,6.16,4.36,4.28
CCTTACGGGTCACTCCAGCTTATAGCATCGGAGT,4.62,3.14,-0.000472,2.66,0.0792,4.46,2.98,3.49,0.864,2.44,2.73,2.95,0.84,0.0391,1.95,2.52,0.285,3.54,0.557,3.56
CCTACTGGGCCAAAGGTAATTGATTCCAATGCTC,-0.451,-0.199,-0.379,-0.0867,-0.845,3.66,8.76,7.99,6.87,8.72,5.36,4.68,0.0261,0.0447,0.234,-0.286,-0.264,-0.0121,-0.474,0.179
CTACCAAGGTGAACAAGGTCGTTAATTACTATTC,1.3,1.23,0.268,1.86,-0.284,2.61,1.07,1.5,0.266,1.15,2.2,2.78,0.73,0.27,1.17,2.76,1.14,2.57,0.262,2.11
CCAGACAGGTGAAAGGCAACTCAGTCTGGTACGC,-0.102,0.0112,-0.327,0.0509,-0.597,1.7,2.49,3.2,1.12,2.8,0.767,1.08,0.0608,-0.556,0.466,-0.0216,-0.296,0.0824,0.0834,0.639
CAAACTAGCTCAAGAGGTCAAAGTCCGCTTCCCG,4.69,5.44,5.42,5.16,1.67,5.04,1.65,3.87,1.52,2.88,0.982,2.06,0.545,0.408,2.37,5.37,1.87,5.13,1.34,3.96
AGATCGAGGGCAATGAGTTGATAGCACGGGTGGC,0.45,0.121,-0.246,-0.143,-0.369,1.14,1.16,0.568,0.0147,0.283,2.97,2.42,0.184,-0.0429,0.453,1.53,3.29,0.437,0.369,2.12
CGAACTAGGTCATCCAGGACAGTGGATACATTGA,4.72,2.32,0.245,1.99,0.307,4.9,7.83,5.84,4.33,5.96,7.91,7.98,1.6,0.738,2.41,1.89,1.23,2.52,1.24,4.03
AGAATGTGGTTAAGATCAGGGAAACAGAATACAT,0.33,-0.14,0.153,0.27,0.174,0.172,0.496,0.291,0.299,-0.247,-0.145,0.0486,0.832,0.677,0.635,0.308,0.679,0.217,0.647,0.103
CGTCAAAGTTCAAGGTACCGTAACAGAAAGCAGC,6.16,5.65,3.11,3.48,0.91,4.61,4,4.81,1.82,3.9,0.47,1.61,0.0848,0.822,2.35,3.99,2.46,3.45,0.789,5.08
ATCTCTAGGTAAAGATAGTCCAGTGAATGCAAAT,0.226,0.368,-0.00685,-0.0224,0.398,-0.051,0.458,0.219,0.157,0.0539,2.01,1.66,1.44,0.736,0.414,-0.159,0.523,-0.259,0.93,-0.257
CCTTACGGGTCAAGGTTATTGCACGGGTGGTACG,5.1,3.67,0.262,2.96,0.000433,4.77,4.52,4.63,2.03,3.46,2,3.61,-0.367,-0.115,2.22,3.62,0.512,4.2,0.978,4.12
ACTAGCAGGCTAAGTTTGGGTCACTCAAACAAAG,-0.0373,-0.132,-0.315,0.424,-0.557,1.28,-0.0855,0.315,-0.575,-0.155,0.316,0.557,-0.411,-0.519,-0.136,0.49,-0.438,1.31,-0.552,1.17
AGAACGAGGGAACGCTGAGTTGATAGCAGAGTAG,-0.288,-0.46,-0.611,-0.674,-0.803,-0.499,0.464,-0.265,-0.0206,-0.332,0.157,0.0104,-0.0244,-0.171,-0.732,-0.323,-0.229,-0.613,0.201,-0.517
CCTGGTTGGTCAGGAGGTCACACACCGGATATGA,3.43,3.17,1.62,3.13,0.647,3.89,2.6,3.31,0.453,1.96,-0.199,2.62,-0.128,-0.135,2.95,3.98,0.67,4.45,1.25,3.44
CGAATTAGGTCATTGACAGGACAGTGAATAGTAA,4.67,3.39,0.61,2.55,0.269,4.89,6.83,6.02,3.62,5.68,8.21,7.99,4.24,2.12,2.32,1.77,0.55,2.57,0.994,3.73
TAGCCTAGGTCATTTAGGGGCCAGTATAGAAAGC,4.42,4.04,0.996,3.09,1.69,3.41,1.46,2.15,0.169,1.49,1.79,2.38,0.515,-0.286,1.87,2.34,-0.166,3.45,-0.429,3.6
TCTTGTAGATCGACAGGAGGTTAAGAAAGATCGA,-0.239,0.869,-0.338,0.656,-0.423,0.999,-0.276,1.14,2.24,1.55,0.885,0.145,0.496,0.679,-0.189,0.501,-0.189,0.459,-0.333,0.401
